Screens as filed in PubChem BioAssay.
Hits are enriched below; roughly 3.1% of the tested compounds scored in any of these assays.
PP5 primary: PP5 (human) phosphatase inhibition; P53041; purified PP5c, OMFP substrate fluorescence; inhibition, % at 6.7 µM; 0.18% of 320,000 active;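 active means inhibition above the campaign's mean inhibition across all tested compounds plus 3 SD, cut at about 9.5% in these data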;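 further: 0% = DMSO only and 100% = 100 µM cantharidin control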
Target sequence (P53041 whole entry, looked up): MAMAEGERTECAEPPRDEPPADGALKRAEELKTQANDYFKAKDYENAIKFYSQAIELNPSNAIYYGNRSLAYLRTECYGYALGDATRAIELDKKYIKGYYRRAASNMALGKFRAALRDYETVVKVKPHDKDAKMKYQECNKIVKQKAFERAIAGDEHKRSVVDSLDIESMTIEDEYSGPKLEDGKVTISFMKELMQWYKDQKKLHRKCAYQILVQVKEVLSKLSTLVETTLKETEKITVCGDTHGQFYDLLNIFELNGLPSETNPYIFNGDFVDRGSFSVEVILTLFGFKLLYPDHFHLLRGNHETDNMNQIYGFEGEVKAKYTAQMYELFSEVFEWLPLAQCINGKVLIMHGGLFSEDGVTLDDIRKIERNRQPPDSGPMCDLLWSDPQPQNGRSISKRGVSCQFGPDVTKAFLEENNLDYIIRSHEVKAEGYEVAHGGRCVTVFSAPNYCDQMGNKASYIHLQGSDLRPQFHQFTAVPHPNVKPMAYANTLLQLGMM
SKKanGAS inh: inhibitors of SKKanGAS S. pyogenes growth in kanamycin (SK-promoter or general growth effect). BacTiter-Glo, 6 h. inhibition, % at 7.5 µM. 1.3% of 300,000 active;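 active means mean replicate score, as percent of positive control median, at least 50; inconclusive means mean below 50 but one replicate at or above 50; inactive means mean and every replicate below 50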;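 further: strain carries kanamycin resistance gene driven by streptokinase promoter and grows in 40 µg/ml kanamycin; loss of luminescence reflects streptokinase promoter inhibition or plain growth inhibition; 0% = median of DMSO wells and 100% = positive control at its reference dose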
CSC inhib: blocks cancer stem cells | inhibition, % at 7.5 µM | cancer stem cell-like cells viability, luminescence | AID 2717 | 1.1% of 300,000 active; in the data active means inhibition above about 75%; inconclusive means no clear call, values can overlap the other calls; tested in HMLE shEcad cells
Beta apoptosis: beta cell apoptosis inhibition. protection from apoptosis, % (test concentration not listed). 0.8% of 300,000 active. AID 435005. INS-1E cytokine-induced death, ATP luminescence, 48 h; percent of positive-control rescue, neutral wells zero;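 active means Every replicate reaches about 75%, or at least half do and their mean reaches it too, limit read from the data; inconclusive means At least half of replicates reach the limit but their mean does not; inactive means Under half of replicates reach the limit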;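 further: 0% = cytokine-treated negative control wells and 100% = positive control rescue; higher means more ATP so stronger rescue from cytokine killing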
PP1 counter: counter-screen for PP5 inhibitors: inhibitors of human PP1-alpha; P62136; 0.9% of 320,000 active; inhibition, % at 6.7 µM; purified PP1alpha, OMFP fluorescence;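 active means inhibition above the mean inhibition of all tested compounds plus 3 SD, computed separately for each screening campaign, cut at about 15% in these data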
* marks the source's active call; other numbers are inactive results; ? = inconclusive; . = no result given.

SMILES | PP5 primary | SKKanGAS inh | CSC inhib | Beta apoptosis | PP1 counter
COc1cc(C(=O)NNC(=S)NC(=O)c2ccc(Cl)cc2)cc(OC)c1OC | -0.8 | 92.6* | 15.9 | 18.2 | 2.4
O=C(Nc1nc(NC(=O)c2ccco2)n(-c2ccccc2)n1)c1ccccc1 | 0.5 | -15.6 | 26.9 | 89.1* | 13.8
C=CCn1c(C)cc(C2=NNC(=Nc3ccc(C)cc3)SC2)c1C | -0.6 | 2.5 | -4.5 | -0.2 | 7.8
CC[C@H]1CC2CN3CCc4c([nH]c5c([C@H]6C[C@H]7[C@H](CC)CN(C)[C@@H](Cc8c6[nH]c6ccccc86)[C@H]7C(=O)OC)c(OC)ccc45)C(C(=O)OC)(C2)C13 | 5.2 | 5.4 | 102.6* | 49.0 | 4.8
O=C1CC(c2ccc3c(c2)OCCO3)Oc2ccc([N+](=O)[O-])cc21 (stereo not given) | 1.6 | 5.5 | 77.4* | 9.2 | 0.6
C=CCCc1ccc(C#N)c(SCc2c(C(=O)OCC)c3cc(OC(C)=O)c(Br)cc3n2C)n1 | -1.8 | -8.6 | 1.4 | 109.5* | -0.7
Cc1cccc(OCC(=O)Nc2ccc(C(=O)NCc3cccnc3)cc2)c1 | 1.3 | -2.2 | 47.3 | 112.9* | -2.9
O=[N+]([O-])c1ccc(-c2nc(C(Cl)Cl)c3ccccc3n2)cc1 | 2.4 | -2.5 | 96.9* | 94.0* | -6.7
O=C(NCc1ccncc1)C(=O)Nc1nc(C23CC4CC(CC(C4)C2)C3)cs1 | 5.2 | 5.6 | -5.2 | 2.1 | 6.9
CC1CN(C(=O)c2cc(S(=O)(=O)N3CCCCC3)ccc2Cl)CC(C)O1 (stereo not given) | 0.2 | . | . | -2.4 | 0.1
C=CCOc1ccc(/C=C2\SC(=Nc3cccnc3)NC2=O)cc1 | 1.7 | 8.6 | 23.4 | 1.0 | 15.5*
COc1ccc(-c2cccc(C3CC=CC4C3C(=O)N(Cc3ccccc3)C4c3ccc4ccccc4c3)c2)cc1 (stereo not given) | 1.5 | -4.9 | 24.6 | -5.9 | 11.9
COCc1cc(C)nc2sc(C(=O)NCCO)c(-n3cccc3)c12 | 3.6 | 7.0 | -0.3 | -2.5 | -1.5
COc1ccc2[nH]c(C(=O)NCCCn3ccnc3)cc2c1 | 0.3 | 3.4 | -8.6 | -4.0 | 1.3
CCCC(NC(=O)CCc1c(C)c2cc3c(-c4ccccc4)coc3cc2oc1=O)C(=O)O (stereo not given) | -0.5 | 18.5 | -4.6 | 0.5 | -1.0
COc1ccc(CN(C)C(=O)C2CCN(C(=O)Nc3ccccc3)CC2)cc1 | 3.0 | 20.7 | -7.7 | -0.9 | 1.0
Cc1ccccc1CNc1ccc(C(CC(N)=O)NC(=O)c2ccccc2)cc1[N+](=O)[O-] (stereo not given) | -1.8 | -1.2 | 77.7* | 3.9 | -0.3
O=S(=O)(Nc1cc(S(=O)(=O)N2CCOCC2)ccc1Cl)c1ccccc1 | . | . | -15.8 | -3.9 | .
CNC(CC(=O)c1ccc([N+](=O)[O-])cc1)C(Cl)(Cl)Cl (stereo not given) | 2.9 | . | 75.9* | 4.0 | 0.3
CCC(C)Nc1nc(N)c([N+](=O)[O-])c(Nc2cc(OC)ccc2OC)n1 (stereo not given) | 3.4 | 68.7* | 63.3 | 0.7 | 0.3
CC1CCN(CC(=O)Nc2ccc(S(=O)(=O)N3CCC(C)CC3)cc2)CC1 | 3.0 | -3.3 | 35.4 | 0.7 | -0.5
CCCCN(C)CC(O)Cn1cc(/C=C/C(=O)c2ccc(OCC)cc2)c2ccccc21 (stereo not given) | 2.9 | 5.1 | 99.2* | 8.6 | -0.1
O=C(COn1nnc2ccc(C(F)(F)F)cc21)Nc1nnc(-c2ccccc2)o1 | -1.1 | 90.5* | 23.8 | -1.2 | 13.8
CCc1ccc(NC(=O)c2ccc(F)c(S(=O)(=O)NCC3COc4ccccc4O3)c2)cc1 (stereo not given) | 7.0 | 49.7* | 2.7 | 32.9 | 5.4
O=C(C1CCC1)N1CCc2cc(S(=O)(=O)Nc3ccc4c(c3)OCCO4)ccc21 | 1.5 | -0.4 | -5.7 | 78.6* | 5.6
SMILES | PP5 primary | SKKanGAS inh | CSC inhib | Beta apoptosis | PP1 counter
N#CC(c1ccccn1)c1ncc(C(F)(F)F)cc1Cl (stereo not given) | 2.0 | -5.5 | -3.5 | -3.0 | -11.3
Cc1ccc(CNS(=O)(=O)c2ccc(C(F)(F)F)cc2)n1C | -2.5 | -0.9 | -10.9 | -4.2 | -0.3
CN(C)c1cc[n+](Cc2c(Cl)cccc2Cl)cc1 | 2.6 | -5.5 | 6.9 | 97.3* | -1.7
O=C(CSc1nc2ccccc2c(=O)n1-c1ccccc1)N1CCc2ccccc2C1 | 1.1 | -14.6 | 68.2 | 100.3* | 6.3
COc1ccc(NC(=O)CN2C(=O)N(C)Cc3ccccc32)c(C)c1 | 1.8 | -8.7 | -11.2 | -16.3 | -1.4
COc1cccc(C(=O)NC(=S)Nc2ccccc2N2CCOCC2)c1 | 1.0 | 38.6 | 115.6* | 7.9 | 2.4
COc1ccc(NC(=O)COc2ccc(C(=O)NCc3cccnc3)cc2OC)cc1 | 3.9 | . | 0.8 | 1.3 | 2.1
Cc1ccc(Cn2nnc3c(=O)[nH]c(C4CCN(S(=O)(=O)c5ccc(C)cc5)CC4)nc32)cc1 | 5.3 | . | . | -4.7 | 14.5
